Hit rate of the full screen: of about 340,000 compounds, about 3,300 (0.97%) were called active. Roughly 9% stayed inconclusive and do not appear here. The call rests on the fitted dose curve; in most records, active means well fitted inhibition curve with a large enough effect; inconclusive means small, poorly fitted or top-dose-only effect, or effect the other way; inactive means flat fitted curve, though single readings scatter. The list shows a part of the results.
Experiment: qHTS Assay for Modulators of miRNAs and/or Inhibitors of miR-21; further: nearly all actives have a fitted effect of over 55% in size
Details: HeLa miR-21-FLuc reporter, luciferase luminescence, 48 h; actives lower the signal
Text: MLSCN Grant: 1 R21 NS059478-01 Assay Provider: Qihong Huang, The Wistar Institute NCGC Assay Overview: MicroRNAs (miRNAs) are endogenously encoded small (~20-25 nucleotides), nonprotein-coding RNAs that are involved in post-transcriptional repression of target messenger RNAs (mRNAs) (Le and Hannon, 2004). Estimated to be involved in the regulation of 30% of all protein-coding mRNAs (Filipowicz et al., 2008), miRNAs play a significant role in many biological processes including cellular differentiation and tissue development (Ghildiyal and Zamore, 2009).
NCGC Assay Protocol Summary: Reagents: HeLa cells stably expressing firefly luciferase (FLuc) under the control of a CMV promoter (upstream) and a miR-21 binding sequence directly downstream of the gene. These cells endogenously express miR-21. Control compounds used were compound C3 (provided by collaborator), N6-phenyladenosine (MP Biomedicals, 0215379625), and DMSO. Assay Summary: 6uL of HeLa miR-21-FLuc cells in assay buffer (DMEM, Invitrogen #21063-029; 10% FBS, HyClone #SH30071.03) were dispensed at 2000cells/well (3.3 x 10^5 cells/mL) into Greiner solid-white TC-treated 1536-well plates using a Multidrop Combi (Thermo Fisher Scientific). Plates were incubated for one hour at 37 degree Celsius, 95% humidity, 5% CO2. These assay plates were then treated with 23nL of compound or DMSO using a Kalypsys pin tool, which allows for delivery of a 24-point titration of each compound to the assay plate, with a final compound concentration ranging from approximately 40uM to 5pM. Assay plates were then incubated for 48 hours. After incubation, plates were allowed to come to RT for one hour prior to delivery of 3uL of 3X luciferase detection reagent. After a 15 minute incubation to allow for cell lysis, luciferase activity was measured using a ViewLux CCD imager (PerkinElmer), with an average exposure time of 2-12 seconds. Keywords: NIH Roadmap, MLPCN, MLSMR, qHTS, miR-21, microRNA, firefly luciferase, FLuc.
Potency means the concentration at half of the fitted maximal effect.

Potency, active:
Cc1ccc(/C=N/NC(=S)N2CCOCC2)cc1 13.1 µM
c1ccc(Cn2nc(-c3ccccc3)nc2-c2ccccc2)cc1 16.5 µM
COc1ccc(NC(=O)Nc2nnc(-c3ccco3)s2)cc1 0.927 µM
Cc1cccc(NC(=O)C2Cc3ccccc3O/C2=N\O)c1 (centres undefined) 14.7 µM
C/C(=N\Nc1ccc(Cl)c(C(=O)O)c1)c1ccccn1 16.5 µM
COc1ccc(N/C=C\C(=O)c2ccc(C)cc2)cc1OC 14.7 µM
Cc1cc(Cl)c2oc(C(=O)N(C)C3CCOC3)c(C)c2c1 (centres undefined) 14.7 µM
O=C(Nc1ccc(F)cc1)c1c(Cl)nc2ccccn12 16.5 µM
Cc1cc(C)n2nc(-c3cccc(Br)c3)cc2n1 3.29 µM
Cc1c(C(=O)OC2CCCC2C)[nH]c2c1C(=O)CCC2 (centres undefined) 6.56 µM
O=C(c1ccc(-c2cccc(C(F)(F)F)c2)o1)N1CCOCC1 14.7 µM
COc1ccc(CCN2CCCC(CN(C)C(=O)c3ccoc3)C2)cc1 (centres undefined) 6.56 µM
O=[N+]([O-])c1ncccc1OCc1ccc(Cl)c(Cl)c1 7.36 µM
O=C(NNc1ncnc2ccccc12)c1cccc(Cl)c1 0.927 µM
O=C(Nc1cc(F)c(Br)cc1F)c1ccc(Cl)cc1 3.29 µM
CCc1cc(C(=O)NNC(=S)Nc2ccccc2C)cs1 2.07 µM
CCOc1ccc(NC(=O)c2cccs2)c([N+](=O)[O-])c1 0.826 µM
C=C(C)C1CC=C(C)/C(=N/NC(=O)c2ccoc2C)C1 (centres undefined) 4.65 µM
COCCCNC(=O)c1ccc2nc(Cc3ccc(OC)cc3)oc2c1 9.27 µM
COc1ccc(Oc2ncnc3c2oc2ccccc23)cc1 11.7 µM
Cc1oncc1C(=O)Nc1ccc2ccccc2c1 7.36 µM
Cc1c(/C=C/C(=O)c2ccc(O)cc2)cnn1C 18.5 µM
Cc1cccc(NC(=O)C(=O)NCCCc2ccccc2)c1 16.5 µM
Cn1c(=O)n(C)c2cc(NS(=O)(=O)c3ccc(F)cc3)c(NCc3ccccc3)cc21 9.27 µM
CCCCC12CN3CCN(CC(C3)/C1=N\NC(=O)c1ccccc1N)C2 9.27 µM
Oc1ccc(-c2csc(NCc3ccco3)n2)cc1 4.65 µM
Cc1ccc(Cl)c(OCC(=O)Nc2cccnc2)c1 3.29 µM
COc1cccc(COc2ccc3c(C)cc(=O)oc3c2)c1 2.07 µM
O=C1C[C@H]2[C@H](CO)[C@@H](OC(=O)c3ccc(-c4ccccc4)cc3)C[C@H]2O1 7.36 µM
Cn1c(NC(=O)CCc2ccccc2)cc(=O)n(C)c1=O 3.69 µM
Cc1cccc(NC(=O)/C(C#N)=C/c2ccco2)c1 4.14 µM
Cn1cccc1C(=O)N/N=C/c1c(Cl)cccc1Cl 2.07 µM
Cc1c(C(N)=O)sc2nc(-c3ccccc3)cn12 11.7 µM
CCC(=O)Nc1cc(C(=O)OCC(=O)c2ccccc2)ccc1C 1.85 µM
COc1ccccc1OCCCOc1ccc([N+](=O)[O-])cc1Cl 7.36 µM
Cc1cc(NC(=S)Nc2ccc(C)c(Cl)c2)n[nH]1 7.36 µM
COc1ccc(OCCn2c(=O)sc3ccccc32)cc1 14.7 µM
O=C(COC(=O)c1cccs1)c1ccc2c(c1)OCCO2 3.69 µM
Cc1[nH]c2ccccc2c1/C=C/c1nc2ccccc2c(=O)[nH]1 1.31 µM
Cc1ccc(NC(=O)c2ccc(OC(=O)COc3ccc(Cl)cc3C)cc2)cc1 1.47 µM
O=C(O)c1ccc(/C=N/Nc2cccc(C(F)(F)F)c2)cc1 7.36 µM
Fc1ccccc1CSc1nnc(-c2cccs2)o1 3.29 µM
CC(=O)c1cnc(Nc2cccc(C)c2)s1 2.93 µM
CCC(=O)N1CCC(c2ccc(OC)cc2)=N1 13.1 µM
CCn1cnc2sc(-c3ccccc3)cc2c1=O 1.47 µM
CCOC(=O)c1ccc(NC(=O)c2oc3ccc4c(c3c2C)C(=O)CC(C)(CC)O4)cc1 (centres undefined) 0.208 µM
COc1ccc(/C=C/C(=O)N(C)C2CCCCC2)cc1Br 9.27 µM
CC(C)OC(=O)c1ccc2nc3ccccc3nc2c1 0.656 µM
COC(=O)c1ccc(-c2ccc(F)cc2)nc1C 6.56 µM
COc1ccc(NC(=O)CSc2nnc(NC(=O)Nc3ccc(OC)cc3)s2)cc1 0.826 µM
Cn1c(=O)c(/C=C/c2ccccc2)nc2ccccc21 2.07 µM
CN(C)c1ccc(/C=C/c2nnnn2-c2ccccc2)cc1 1.65 µM
CCCCOc1ccc(-c2cnc3ccccc3n2)cc1 0.656 µM
Nc1ccc2nc3c(=O)n(C4CCCCC4)c(=O)[nH]c3nc2c1 14.7 µM
COc1ccc2cc3cc(C(=O)N4CCCC(C)C4)oc3nc2c1 (centres undefined) 1.04 µM
O=C(Nc1cc2c(cc1Br)OCCCO2)c1ccccc1 2.33 µM
Brc1ccc2oc3c(N4CCOCC4)ncnc3c2c1 4.65 µM
Cc1ccc2scc(N3CCCCC3C)c(=O)c2c1 (centres undefined) 14.7 µM
NNc1ccc(Cl)c(C(=O)O)c1 6.56 µM
O=C(Nc1nc2ccccc2s1)Nc1ccc(F)cc1F 0.736 µM
CCCn1c(SCc2nc3ccccc3s2)n[nH]c1=O 6.56 µM
CC1(C(=O)Nc2nc3ccccc3s2)CC1(Br)Br (centres undefined) 8.26 µM
COc1ccccc1/C=C/C=N/NC(=O)c1cccs1 3.69 µM
CC(C)c1ccc(CNc2n[nH]c(-c3ccco3)n2)cc1 2.07 µM
Cc1ccc(Cn2cnc3nc4c(cc3c2=O)CCCC4)cc1 8.26 µM
O=C(COc1ccc(Cl)cc1)Nc1ccc(-c2nc3cc(Cl)ccc3o2)c(O)c1 7.36 µM
C=CCn1c(=O)c(C(=O)Nc2ccccc2S(N)(=O)=O)c(O)c2ccccc21 4.65 µM
CCN(CC)C(=O)c1cc(-c2ccccc2OC)on1 13.1 µM
CCN(CC)c1ccc(/C=C(\C#N)C(N)=O)cc1 14.7 µM
O=c1[nH]n(Cc2ccccc2)c(=O)c2ccccc12 13.1 µM
O=C(NC(=S)Nc1nc2ccccc2s1)c1cccs1 0.521 µM
Cc1ccc2nc(NC(=S)NC(=O)c3cccs3)sc2c1 0.656 µM
O=S(=O)(c1cc(F)ccc1F)N1CCC2(CC1)OCCO2 5.21 µM
COc1ccc(C(=O)c2cc3cccc(OC)c3o2)cc1 3.29 µM
COc1cc2ccccc2cc1C(=O)NC(=S)Nc1cccc(C(=O)O)c1 14.7 µM
COc1ccc(NC(=O)c2sc3nc[nH]c(=O)c3c2C)cc1 5.85 µM
COc1cc(OC)c(C(=O)Nc2ccc3ccccc3c2)cc1OC 2.93 µM
COc1cc(OC)c(C(=O)Nc2ccc(N(C)C)cc2)cc1OC 8.26 µM
COc1cccc2cc(C(=O)N3CCc4ccccc4C3)c(=O)oc12 16.5 µM
O=C(Nc1ccc2ccccc2c1)c1cc(F)c(F)cc1Cl 0.656 µM
COc1ccc(NC(=O)c2ccc3nc[nH]c3c2)cc1 7.36 µM
COc1ccc(C(=O)Nc2ccc3cn[nH]c3c2)c(OC)c1 4.65 µM
COc1ccc(-c2cccc(C(=O)Nc3cccc(C(=O)O)c3)c2)cc1 6.56 µM
COc1cccc(NC(=O)c2cc3cccc(OC)c3o/c2=N\O)c1 0.414 µM
COc1cccc2cc(C(=O)Nc3ccc(C)cc3)c(=O)oc12 0.736 µM
CCOC(=O)CC(NC(=O)c1cc2cccc(OC)c2oc1=O)c1ccc(OC)cc1 (centres undefined) 16.5 µM
COc1cccc(NC(=O)c2cc3ccccc3cc2OC)c1 2.33 µM
COc1ccc(C(c2c(O)ccc3ccccc23)N2CCOCC2)c(OC)c1 (centres undefined) 11.7 µM
Cc1ccsc1C1NC(=O)c2c(sc3c2CCCC3)N1 (centres undefined) 5.85 µM
CCN(CC)c1ccc(NC(=O)C2CC3CCC2C3)cc1 (centres undefined) 10.4 µM
O=[N+]([O-])c1ccccc1NCCOc1ccccc1 7.36 µM
O=[N+]([O-])c1cc(C(F)(F)F)ccc1NCCOc1ccccc1 7.36 µM
O=C(NC1CC1)c1ccc(-c2ccccc2)cc1 3.69 µM
O=C(NC1CCCCC1)c1ccc2c(c1)OCCO2 2.93 µM
Cc1cccc(C(=O)NC2CCCCCCC2)c1 2.93 µM
N#Cc1ccc(C(=O)NC2CCCCCCC2)cc1 5.85 µM
N#Cc1nc(-c2ccccc2Cl)oc1N1CCCCC1 16.5 µM
N#Cc1nc(COc2ccccc2)oc1N1CCCCC1 13.1 µM
N#Cc1nc(COc2ccccc2F)oc1N1CCCCCC1 16.5 µM
CC1(C)CC(=O)c2c(O)cc(OCc3ccc(Br)cc3)cc2O1 3.29 µM
CN1N=C(C(=O)Nc2ccc3c(c2)CCC3)CCC1=O 9.27 µM
O=C(Nc1cc2c(cc1Br)OCCO2)c1ccco1 6.56 µM
CCn1c(C)cc(/C=C2/SC(=S)NC2=O)c1C 10.4 µM
O=C(COc1ccc2c(c1)CCC2)N1CCc2ccccc21 3.29 µM
CC(=O)c1ccc(NC(=O)CSc2nnc(NC(=O)Nc3ccccc3)s2)cc1 7.36 µM
Cc1cccc2cc(/C=N/Nc3ccc(C(=O)O)cc3)c(Cl)nc12 0.521 µM
N/C(=N\NC(=O)Nc1ccc(Cl)cc1)c1ccccn1 3.29 µM
CCN(CC)N=Nc1[nH]nc2nc(C)cc(C)c12 16.5 µM
O=C1CCCC(O)=C1N=Nc1ccc2c(c1)OCO2 14.7 µM

Reference: PubChem BioAssay AID2289 (National Center for Advancing Translational Sciences (NCATS), 2010)
